# Screening results from PubChem.
# IL1B secr inh: qHTS for Inhibitors of Inflammasome Signaling: IL-1-beta AlphaLISA Primary Screen | THP-1 LPS/ATP IL-1B secretion, AlphaLISA, 16 h; stronger effect = lower value | activity change, % at 57.5 µM | 360,000 tested, 4.7% active; in the data active means activity change below about -50%; inconclusive means mostly about -30% to -49%
#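 THP-1 cells pretreated 1 hr with compounds (up to 57.5 uM final), then stimulated with LPS (250 ng/mL final) plus ATP (1.25 mM final); secreted IL-1B measured by AlphaLISA after 16 hr, decreased signal indicating inhibition.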
# TDP1 inh: qHTS Assay for Inhibitors of Tyrosyl-DNA Phosphodiesterase (TDP1); Potency, µM (titrated, usually from 130 µM), for the others: top-dose activity change, negative = inhibition, usual class: inhibitors; 350,000 tested, 0.28% active; recombinant TDP1, AlphaScreen DNA substrate cleavage; Tyrosyl-DNA phosphodiesterase 1 (Homo sapiens), Q9NUW8; further: potency means the concentration at half of the fitted maximal effect; nearly all actives have a fitted effect of over 40% in size
# Target sequence (Q9NUW8 whole entry, looked up): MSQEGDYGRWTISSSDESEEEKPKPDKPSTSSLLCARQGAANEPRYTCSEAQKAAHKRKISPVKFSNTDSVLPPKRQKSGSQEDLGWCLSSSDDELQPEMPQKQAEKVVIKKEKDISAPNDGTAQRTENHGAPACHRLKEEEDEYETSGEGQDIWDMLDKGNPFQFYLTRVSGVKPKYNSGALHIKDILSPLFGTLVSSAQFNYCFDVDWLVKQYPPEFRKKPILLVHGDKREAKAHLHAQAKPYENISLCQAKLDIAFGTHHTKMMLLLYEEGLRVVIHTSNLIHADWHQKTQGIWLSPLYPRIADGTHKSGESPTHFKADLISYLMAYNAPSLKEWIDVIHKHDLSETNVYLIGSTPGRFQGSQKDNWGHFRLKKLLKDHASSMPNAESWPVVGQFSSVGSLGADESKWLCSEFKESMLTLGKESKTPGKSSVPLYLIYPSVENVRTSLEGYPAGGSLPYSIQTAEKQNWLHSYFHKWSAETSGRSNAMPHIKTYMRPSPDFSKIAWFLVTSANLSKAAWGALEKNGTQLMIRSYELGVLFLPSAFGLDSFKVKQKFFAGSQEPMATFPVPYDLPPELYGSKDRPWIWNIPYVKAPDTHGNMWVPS
#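 Compounds were preincubated with Tdp1 (1 nM final) for 15 min at room temperature before substrate (15 nM final) started a 5 min reaction; beads (10 ug/ml final) were then added for 10 min before AlphaScreen detection.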
# ELG1 DNA repair: qHTS screen for small molecules that inhibit ELG1-dependent DNA repair in human embryonic kidney (HEK293T) cells expressing luciferase-tagged ELG1. HEK293T ELG1-luciferase reporter, luminescence, 16 h; DNA damage induced by 5-fluorouridine. Potency, µM (top dose mostly 46.1 µM), for the others: top-dose activity change, negative = inhibition, hits mostly inhibitors. 330,000 tested, 2.3% active. AID 504467, 2011; further: potency means the concentration at half of the fitted maximal effect; nearly all actives have a fitted effect of over 55% in size
#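 Reporter activity after DNA damage by 5-fluorouridine is monitored. Compound-treated cells incubate 16 hr at 37 °C, then ONE-Glo is added for 30 min before luminescence reading.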
# Giardia kill: Small Molecules that selectively kill Giardia lamblia: qHTS; AID 540267, 2011; Giardia lamblia trophozoite viability; 340,000 tested, 0.15% active; activity change, % at 7.66 µM, hits read low; in the data active means activity change below about -80%; inconclusive means between about -30% and that limit;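 further: parasites exposed to compound for two days anaerobically before the ATP read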
#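 Each well holds 100 Giardia trophozoites and compound. After two days (48 hrs) at 37 deg C in anaerobic conditions, ATP is quantified by luminescence.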
# TDP1 cell noCPT: qHTS for Inhibitors of human tyrosyl-DNA phosphodiesterase 1 (TDP1): qHTS in cells in absence of CPT; 420,000 tested, 15% active; Potency, µM (highest dose often 46.2 µM), without a hit: at the highest dose activity change, negative = growth inhibition, hits mostly inhibitors; DT40 Tdp1-/- hTDP1 cells, no CPT, ATP luminescence, 48 h; AID 686978, 2013; further: potency means the concentration at half of the fitted maximal effect; nearly all actives have a fitted effect of over 55% in size
#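 Readout: luminescence from CellTiter-Glo after 30 min in the dark at RT. Cells: DT40 Tdp1-/- with stable hTDP1, 400/well. Exposure: compounds alone, ≥48 hr, 37 °C.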
# TDP1 cell CPT: qHTS for Inhibitors of human tyrosyl-DNA phosphodiesterase 1 (TDP1): qHTS in cells in presence of CPT | Potency, µM (series often up to 46.2 µM), for the others: at the top dose activity change, negative = growth inhibition, most hits filed as inhibitors | 420,000 tested, 12% active | chicken DT40 Tdp1-/-;hTDP1 cells + 20 nM CPT, ATP luminescence, 48 h; further: potency means the concentration at half of the fitted maximal effect; nearly all actives have a fitted effect of over 55% in size
#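 Cell growth measured by CellTiter-Glo luminescence after a minimum 48 h, 37 C compound exposure with 20 nM CPT in Tdp1-knockout DT40 cells stably expressing hTDP1, seeded 400/well; qHTS titration format.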
# Numbers without * were called inactive; ? = inconclusive; . = no result shown; [ ] = remark or other dose. Hits are enriched below; roughly 19% of the tested compounds scored in any of these assays. Unless noted, the call rests on the fitted dose curve; in most records, active means well fitted curve in the direction sought with a large enough effect; inconclusive means small, poorly fitted or top-dose-only effect, or another doubt; inactive means no such curve, though single readings can be large; an effect the other way counts as inactive or inconclusive. On the % scale 0 is the no-effect control and ±100 the full control effect.
SMILES,IL1B secr inh,TDP1 inh,ELG1 DNA repair,Giardia kill,TDP1 cell noCPT,TDP1 cell CPT
Cc1ccc(S(=O)(=O)N2C[C@]3(O)C[C@@H]4C(=O)N(c5ccccc5)C(=O)[C@@H]4C[C@]3(OC(=O)NCc3ccccc3)C2)cc1,2,.,.,.,-24%,-7%
C=CCOC(=O)C1=C(C)NC(SCC(=O)Nc2ccc(C)c(Cl)c2)=C(C#N)C1c1ccco1 (stereo not given),-3,3%,0%,-11,29µM*,?
COc1ccc(C(=O)N2CCN(c3ccc(NC(=O)c4ccco4)cc3)CC2)cc1,-15,2%,20%,10,-28%,-13%
O=C(Nc1cccc(F)c1)c1oc2ccccc2c1NC(=O)C12CC3CC(CC(C3)C1)C2,.,-4%,.,.,12%,-5%
O=C(CN1CCN(c2ccccc2Cl)CC1)NC1CCCc2ccccc21 (stereo not given),-59*,1%,-15%,5,?,?
Cc1cnc(NC(=O)C2CCC(C(C)(C)C)CC2)s1 (stereo not given),-3,5%,?,0,?,?
COc1ccc(Cl)cc1S(=O)(=O)Nc1ncn[nH]1,-8,10%,12%,8,-16%,-13%
NNC(=O)c1[nH]c2ccccc2c1-c1ccccc1,24,.,?,-3,15µM*,?
O=C(Nc1ccccc1)NN(C(=O)CCl)c1ccccc1,-96*,18%,23µM*,11,3.3µM*,3.3µM*
COc1ccc(N2CCN(C(=O)c3ccc(NS(=O)(=O)c4cccc(F)c4)cc3)CC2)cc1,-4,11%,-24%,35,?,?
CSCC[C@H](NC(=O)[C@@H](NC(=O)[C@H](CCC(=O)O)NC(=O)[C@H](CCSC)NC(=O)[C@H](CC(N)=O)NC(=O)[C@H](CCC(=O)O)NC(=O)[C@H](CC(N)=O)NC(=O)[C@H](CO)NC(=O)[C@H](C)N)[C@@H](C)O)C(=O)O,.,11%,.,.,.,.
COc1ccccc1NC(=O)COC(=O)CCC1CCCC1,8,.,7%,-19,8%,-3%
CC1(C(=O)NCc2ccc(C(F)(F)F)cc2)CCN1Cc1c(F)cccc1F (stereo not given),4,.,.,.,?,16µM*
O=C(CCC1CCCN(C(=O)c2cc(F)ccc2F)C1)N1CCN(c2ccccn2)CC1 (stereo not given),0,.,.,.,?,?
COc1ccc(C2C(C#N)=C(N)N(c3sc4c(c3C#N)CCCC4)C3=C2C(=O)CC(C)(C)C3)cc1OC (stereo not given),-12,8%,-27%,-20,?,18µM*
O=C1CC(c2ccccc2)Cc2[nH]c(=O)c(-c3nc(-c4cccc(Cl)c4)cs3)cc21 (stereo not given),.,3%,.,.,5.2µM*,5.2µM*
COc1ccccc1NS(=O)(=O)c1ccc2oc(SC)nc2c1,42,.,-6%,-17,?,?
CN1CCSc2ccc(C(=O)Nc3cccc(F)c3)cc21,-53*,.,?,-19,?,?
COc1ccccc1N1CCN(S(=O)(=O)c2ccc(F)c(C(=O)Nc3ccc(C)c(F)c3)c2)CC1,.,5%,.,.,?,16µM*
Cc1ccc(NC(=O)Cn2c(=O)n(CCCCC(=O)NCCc3ccc(Cl)cc3)c(=O)c3ccccc32)cc1,.,5%,.,.,?,?
COc1ccccc1C1=NS(=O)(=O)N(C)C(C(=O)Nc2cc(OC)c(OC)c(OC)c2)=C1,.,3%,.,.,?,?
COC(=O)c1[nH]c2cc(OC)c(OC)cc2c1NC(=O)CN1CCN(Cc2ccccc2)CC1,.,4%,1.6µM*,.,.,.
CCOC(=O)c1cc(-c2ccccc2)sc1NC(=O)C(C)N1C(=O)c2ccccc2C1=O (stereo not given),-53*,6%,6%,-7,-4%,-5%
Cc1ccc(C)c(Nc2nc3nonc3nc2Nc2cccc(C)c2C)c1,.,5%,.,.,2.9µM*,3.7µM*
COc1ccc(S(=O)(=O)N(Cc2ccccc2)c2ccccc2C(=O)N2CCOCC2)cc1,72,-8%,?,1,?,?
SMILES,IL1B secr inh,TDP1 inh,ELG1 DNA repair,Giardia kill,TDP1 cell noCPT,TDP1 cell CPT
O=C(NCc1ccc(Cl)cc1)C(=O)Nc1ccc(Br)cc1,.,-8%[12.3 µM],.,.,-3%,0%
Cc1ccc(C2(CCNCc3ccc(N(C)C)cc3)CCOC(C(C)C)C2)cc1 (stereo not given),-97*,5%,?,-9,-109%,?
Cc1cccc(NC(=O)C2CCN(S(=O)(=O)c3c(C)nn(C)c3C)CC2)n1,34,3%,?,16,-17%,-11%
Cc1cc(C)cc(NC(=O)CCc2c(C)nn(-c3ccc(N4CCCC4)nn3)c2C)c1,.,6%,.,.,26µM*,21µM*
Cc1cccc(NC(=O)C2CCN(S(=O)(=O)c3c(C)c(C)cc(C)c3C)CC2)n1,-89*,5%,?,17,16µM*,15µM*
COc1cccc(OC)c1C(=O)OCC(=O)NCC(C)C,-8,-1%,-12%,2,5%,-1%
COc1cc2c(cc1OC)/C(=C/c1ccc(Br)cc1)C(=O)OC2,0,3%,?,-1,18µM*,?
O=C(NNC(=O)C1CCC1)c1cccc(Cl)c1,-7,0%,?,-3,10%,-1%
COc1ccc(Cn2cc(C(=O)c3ccc(F)cc3)c(=O)c3cc4c(cc32)OCCO4)cc1,.,2%,.,.,?,?
COc1ccc2oc(C(=O)OC(C)C(=O)N3CCC(C)CC3)c(C)c2c1 (stereo not given),-3,0%,?,14,15µM*,?
CCc1ccccc1N1CCN(S(=O)(=O)c2ccc(F)c(C)c2)CC1,-10,7%,?,-8,21µM*,?
COc1ccc(NC(=O)C2CCCN2C(=O)Oc2ccccc2)cc1 (stereo not given),7,-2%,14%,-5,-1%,11%
COc1c(CC=C(C)C)c(O)cc2oc(=O)c3c4ccc(O)cc4oc3c12,-4,.,.,-7,18µM*,?
CCC(=O)N1CCN(c2ccc(NC(=O)c3cccs3)cc2)CC1,-19,1%,?,-12,-17%,6%
Cc1ccc(S(=O)(=O)N2C[C@H]3C(=O)C[C@@H](c4ccccc4)N(S(=O)(=O)c4ccccc4C)[C@H]3C[C@H]2c2ccccc2)cc1,6,.,.,.,?,?
O=C(Cc1ccsc1)OCC(=O)c1ccccc1,10,-11%,?,-1,0%,3%
